From ChEMBL document CHEMBL4513146, “CO-ADD screening of Karazin Kharkiv National University (Ukraine) compounds” come the findings set out here.

Results with a measured potency or affinity are listed apart.

In one assay the test system is Klebsiella pneumoniae. The settings on record: Concentration 32 ug.mL-1;; ASSAY_TEST Inhibition of Bacterial Growth; detection method Absorption (OD600); MEDIA CAMHB; plate type 384well; NBS; CORNING #3640; time 18 hr.
Another assay deals with Candida albicans. The note with it: Concentration 32 ug.mL-1; ASSAY_TEST Inhibition of Fungal Growth; detection method Absorption (OD530).
For the next assay, the system named is Cryptococcus neoformans. The settings on record: Concentration 32 ug.mL-1; ASSAY_TEST Inhibition of Fungal Growth; detection method Resazurin; Absorption (OD600-OD570); plate type 384well; NBS; CORNING #3640. For orientation: The colour change of resazurin is a common sign of viable cells or microbes.

Broadly, the Inhibition is the relative decrease from the control value, in per cent. Take `Cc1ccc2c(c1)N(C(=O)Cn1nc3ccc(S(=O)(=O)C(C)(C)C)nn3c1=O)CCO2`: the Inhibition with Klebsiella pneumoniae is reported as 13.78%; in the assay on Candida albicans, 0.51%; in the assay with Cryptococcus neoformans, -14.77%.

As for `O=c1c2nnc(SCc3ccc(F)cc3)n2ccn1-c1ccc(Br)cc1`, the figures for the Inhibition with Klebsiella pneumoniae, in the assay with Candida albicans and in the assay on Cryptococcus neoformans were 4.74%, 2.87% and -8.82%, respectively.

As for `Cc1cccc(N(C)C(=O)Cn2nc3cc(C)nc(Nc4ccc(C)c(F)c4)n3c2=O)c1`, the figures for the Inhibition in the assay with Klebsiella pneumoniae, in the assay with Candida albicans and in the assay with Cryptococcus neoformans were 20.18%, 4.24% and -1.47%, respectively.

As to `CCC(C)NC(=O)Cn1c(=O)c2nnc(C)n2c2ccccc21` (stereo not drawn), the Inhibition in the assay on Klebsiella pneumoniae is reported as 11.59%; in the assay on Candida albicans, 0.05%; in the assay on Cryptococcus neoformans, -11.45%.

For the compound `Cc1ccc(Cl)cc1NC(=O)CSc1nc2ccccc2n2c(C(C)C)nnc12`, the Inhibition with Klebsiella pneumoniae was 7.66%; with Candida albicans it was 11.96%; in the assay with Cryptococcus neoformans, -19.47%.

Take `O=C(CSc1nnc2c(=O)n(-c3ccc(F)c(F)c3)ccn12)c1ccccc1Cl`: the Inhibition in the assay on Klebsiella pneumoniae is recorded as 10.86%; in the assay with Candida albicans, 3.43%; in the assay with Cryptococcus neoformans it was -7.06%.

In the case of `Cn1c(=O)c2ccc(C(=O)NC3CCCCC3)cc2n2c(=O)n(Cc3cccc(C(F)(F)F)c3)nc12`, the Inhibition in the assay with Klebsiella pneumoniae is listed as 16.04%; in the assay with Candida albicans it was 1.42%; in the assay with Cryptococcus neoformans it was -24.7%.

Take `Cn1c(=O)c2sccc2n2c(=O)n(Cc3cccc(Br)c3)nc12`: the Inhibition in the assay on Klebsiella pneumoniae is reported as 5.37%; in the assay on Candida albicans it was 10.92%; in the assay with Cryptococcus neoformans, -9.95%.

With `CCc1nnc2c(SCC(=O)Nc3ccc(Cl)cc3)nc3ccccc3n12`, the values for the Inhibition in the assay with Klebsiella pneumoniae, with Candida albicans and in the assay on Cryptococcus neoformans were 3.4%, 9.64% and -3.51%, respectively.

With `O=S(=O)(c1ccc2nncn2c1)N(Cc1cccc(F)c1)c1ccc2c(c1)OCCO2`, the results for the Inhibition in the assay with Klebsiella pneumoniae, in the assay on Candida albicans and with Cryptococcus neoformans were 10.4%, 1.26% and -5.06%, respectively.

As for `COc1cc(OC)c(NC(=O)Cn2nc3c(Sc4ccc(C)cc4C)nccn3c2=O)cc1Cl`, the values for the Inhibition with Klebsiella pneumoniae, in the assay with Candida albicans and with Cryptococcus neoformans were 6.06%, 4% and -14.9%, respectively.

Consider `Cc1cccc(CSc2nnc3c(=O)n(-c4ccc(Br)cc4)ccn23)c1`, for which the figures for the Inhibition in the assay with Klebsiella pneumoniae, in the assay on Candida albicans and in the assay with Cryptococcus neoformans were -2.02%, 2.08% and -6.53%, respectively.

Take `CCCNC(=O)Cn1nc2n(Cc3cccs3)c(=O)c3sccc3n2c1=O`: the values for the Inhibition in the assay with Klebsiella pneumoniae, with Candida albicans and in the assay with Cryptococcus neoformans were 9.05%, -0.4% and -15.54%, respectively.

`NC(=O)CSc1nnc2c(=O)n(-c3ccc(F)cc3)ccn12`: the values for the Inhibition in the assay with Klebsiella pneumoniae, with Candida albicans and in the assay on Cryptococcus neoformans were 0.07%, 2.37% and -6.51%, respectively.

On to `O=C(CSc1nnc2c3cc(-c4ccc(F)cc4)nn3ccn12)NCc1ccccc1Cl`, for which the Inhibition in the assay on Klebsiella pneumoniae was 4.63%; with Candida albicans it was 14.03%; with Cryptococcus neoformans it was -17.41%.

As for `C=Cc1ccc(CN(c2cccc(Cl)c2)S(=O)(=O)c2cccn3c(C)nnc23)cc1`, the Inhibition with Klebsiella pneumoniae is 6.94%; with Candida albicans, 1.33%; in the assay on Cryptococcus neoformans it was -16.09%.

For the compound `O=C(CSc1nnc2c(=O)n(-c3ccccc3)ccn12)Nc1cc(F)ccc1F`, the values for the Inhibition in the assay with Klebsiella pneumoniae, in the assay with Candida albicans and in the assay on Cryptococcus neoformans were -0.92%, 1.57% and -15%, respectively.

As to `O=C(Cn1nc2c3cc(-c4ccc(F)cc4)nn3ccn2c1=O)Nc1ccccc1`, the Inhibition in the assay on Klebsiella pneumoniae was 5.09%; in the assay with Candida albicans, 9.56%; in the assay with Cryptococcus neoformans, -11.97%.

For `CCc1nnc2ccc(S(=O)(=O)N(Cc3cccc(OC)c3)c3ccc(F)cc3)cn12`, the Inhibition is 3.57% with Klebsiella pneumoniae, 1.64% in the assay on Candida albicans and -8.65% with Cryptococcus neoformans.

As for `O=C(CSc1nnc2c(=O)n(-c3ccccc3)ccn12)N1CCN(c2ccc(F)cc2)CC1`, the results for the Inhibition with Klebsiella pneumoniae, with Candida albicans and in the assay with Cryptococcus neoformans were 13.33%, -0.45% and -26.48%, respectively.

Turning to `O=C(CSc1nnc2c3cc(-c4ccccc4)nn3ccn12)Nc1cccc(Br)c1`, the results for the Inhibition in the assay with Klebsiella pneumoniae, with Candida albicans and in the assay with Cryptococcus neoformans were 14.04%, 3.21% and -28.34%, respectively.
